According to PubChem BioAssay (NCATS):
Values joined by “and” are separate entries in the source; they are usually repeats but may differ in a detail not shown here. Equal entries are not always repeated. Records with an inconclusive call do not appear. A call without a number means that no potency is given here. More than one record can exist for a structure, and the calls need not agree. Unmarked numbers belong to inactive results. Active and inactive are the calls of the source. Calls follow the shape of the dose curve; as a rule, active = well fitted inhibition curve with a large enough effect; inconclusive = small, poorly fitted or top-dose-only effect; inactive = flat fitted curve, though single readings scatter.

Columns and labels:
W2 = assay: qHTS profiling for inhibitors of Plasmodium falciparum proliferation (AID 504749); also: potency is read from the fitted curve at half-maximal effect; settings: P. falciparum in erythrocytes, SYBR Green DNA, 72 h; series mostly up to 28.7 µM
Summary of the method: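 Each compound contacts P. falciparum-infected red blood cells for 72 h at 37 C; lysis buffer (Tris, EDTA, saponin, Triton X, SYBR Green I) is added and fluorescence measured next morning; values normalized to controls.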

CRL-7250 = normal cell line; assay: Cytotoxic Profiling of Annotated Libraries Using Quantitative High-Throughput Screening (AID 1296008); settings: Five cell lines viability, CellTiter-Glo ATP luminescence, 48-72 h; max response: hits give low values; also: potency is read from the fitted curve at half-maximal effect
Summary of the method: (§1)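 Cells exposed to compounds for 48 or 72 hr at 37 degrees Celsius. Viability read as ATP-coupled luminescence with CellTiter-Glo after 10 min at room temperature.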

HEK293 = assay: as above; settings: Five cell lines viability, CellTiter-Glo ATP luminescence, 48-72 h; max response: hits give low values
Summary of the method: as §1

HaCat [1] = assay: as above; settings: Five cell lines viability, CellTiter-Glo ATP luminescence, 48-72 h; max response: hits give low values
Summary of the method: as §1

KB-3-1 = assay: as above; settings: Five cell lines viability, CellTiter-Glo ATP luminescence, 48-72 h; max response: hits give low values
Summary of the method: as §1

NIH3T3 = assay: as above; settings: Five cell lines viability, CellTiter-Glo ATP luminescence, 48-72 h; max response: hits give low values
Summary of the method: as §1

HACAT [2] = assay: qHTS assay to identify novel small-molecules to repurpose for Merkel cell carcinoma treatment (AID 1296009); settings: MCC and control cell lines, CellTiter-Glo viability, 72 h; at 44.8 µM (top of the series) unless noted
Summary of the method: (§2)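 Dose-response viability screen; 72 hr exposure at 37 degree celsius; CellTiter-Glo added, 10 min room temperature, luminescence read; RLUs scaled between no-cell and DMSO wells.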

HEK293T = assay: as above; settings: MCC and control cell lines, CellTiter-Glo viability, 72 h; at 44.8 µM (top of the series) unless noted
Summary of the method: as §2

MCC-13 = assay: as above; settings: MCC and control cell lines, CellTiter-Glo viability, 72 h; series mostly up to 46 µM
Summary of the method: as §2

MCC-26 = assay: as above; settings: MCC and control cell lines, CellTiter-Glo viability, 72 h; series mostly up to 46 µM
Summary of the method: as §2
Also: nearly all actives have a fitted effect of over 60% in size.

Row | SMILES | Potency (W2) | max response (CRL-7250) | max response (HEK293) | outcome (HEK293) | outcome (HaCat [1]) | max response (KB-3-1) | outcome (KB-3-1) | outcome (NIH3T3) | outcome (HACAT [2]) | outcome (HEK293T) | Potency (MCC-13) | Potency (MCC-26) | outcome (CRL-7250) | max response (HaCat [1]) | max response (NIH3T3) | Potency (HEK293) | Potency (CRL-7250) | Potency (HaCat [1])
1 | CC(C)[C@H](N)C(=O)OCCOCn1cnc2c(=O)[nH]c(N)nc21 | inactive | -3.66% and 1.07% | 4.44% | inactive | inactive | 10.2% | inactive | inactive | inactive | inactive | inactive | inactive | – | – | – | – | – | –
2 | O=C(O)CCNC(=O)c1ccc(N=Nc2ccc(O)c(C(=O)O)c2)cc1 | inactive | -3.32% | -9.94% and 3.93% | – | inactive | – | – | inactive | inactive | – | inactive | inactive | inactive | -13.4% | – | – | – | –
3 | Clc1ccc(C(Cn2ccnc2)OCc2ccsc2Cl)c(Cl)c1 (configuration not stated) | 1690 nM (active) | 1.94% | – | – | – | -26.3% and -17.4% | – | – | – | – | inactive | inactive | inactive | -18.6% and -23.1% | – | – | – | –
4 | O=C(NC(Cc1cc(=O)[nH]c2ccccc12)C(=O)O)c1ccc(Cl)cc1 (configuration not stated) | inactive | -2.81% | -6.76% and -6.81% | – | inactive | 9.29% | inactive | inactive | inactive | – | inactive | inactive | inactive | -8.32% | – | – | – | –
5 | CCC[C@@H]1C[C@@H](C(=O)N[C@@H]([C@H]2O[C@H](SC)[C@H](O)[C@@H](O)[C@H]2O)[C@@H](C)O)N(C)C1 | 338 nM (active) | -16.2% | -5.82% and -16.1% | – | – | -5.54% | – | – | – | – | inactive | inactive | inactive | -11.9% and -14% | -4.88% and -7.89% | – | – | –
6 | COC1=C(OC)C(=O)C(CCCCCCCCCCO)=C(C)C1=O | – | -2.47% | – | – | inactive | -4.5% and -1.13% | – | inactive | inactive | – | inactive | – | inactive | -8.33% | 4.9% | 23.7 µM (active) | – | –
7 | CS(=O)(=O)OCCCCOS(C)(=O)=O | inactive | -2.55% | -5.94% | inactive | inactive | 2.33% and 4.33% | – | – | inactive | inactive | inactive | inactive | inactive | -18.7% | -7.8% and -0.608% | – | – | –
8 | COc1ccc(C2(C#N)CCC(C(=O)O)CC2)cc1OC1CCCC1 (configuration not stated) | inactive | – | 4.74% | inactive | inactive | 6.11% and 7.73% and 2.33% | – | – | inactive | inactive | inactive | inactive | inactive | – | 4.78% and 4.09% | – | – | –
9 | Cc1ncc([N+](=O)[O-])n1CC(C)O (configuration not stated) | inactive | -19.5% | 3.63% | inactive | inactive | 2.22% and 6.66% | – | inactive | inactive | inactive | inactive | inactive | inactive | -8.77% | 2.47% | – | – | –
10 | O=C(NCC1CCCCN1)c1cc(OCC(F)(F)F)ccc1OCC(F)(F)F (configuration not stated) | – | -77.3% | -82.7% | – | – | – | – | – | – | – | inactive | inactive | inactive | -9.94% and -10.2% | -7.85% | – | – | –
11 | COc1cc(OC)c(C(=O)CCCN2CCCC2)c(OC)c1 | inactive | – | -1.67% and -16.3% | – | – | -2.3% and 3.48% | – | inactive | – | – | inactive | inactive | inactive | 4.83% and -3.89% | -4.19% | – | – | –
12 | O=C(CCc1ccc(O)cc1)c1c(O)cc(O)cc1O | – | – | 0.264% | – | inactive | – | inactive | inactive | inactive | – | inactive | – | inactive | – | – | – | – | –
13 | Nc1nc(OCc2ccccc2)c2[nH]cnc2n1 | – | 0.448% | – | inactive | inactive | 5.98% | – | inactive | inactive | inactive | inactive | inactive | – | – | – | – | – | –
14 | Cc1cc(=O)c2c(O)c3c(O)cc(=O)c4c3c3c(cc(O)c1c23)C(C)(C)C=4O | 1350 nM (active) | – | – | – | inactive | – | – | – | inactive | – | inactive | inactive | – | – | -0.918% | 2.59 µM (active) and 3.72 µM (active) | 3.66 µM (active) and 13.2 µM (active) | 1300 nM (active)
15 | Cc1cc(=O)oc2cc(O)ccc12 | inactive | 4.43% and 2.39% | 4.56% | inactive | – | 2.35% and 1.97% | – | – | – | inactive | inactive | – | – | 1.05% and -3.2% | -7.66% and -0.637% | – | – | –
16 | OC(CN1CCN(c2cccc(Cl)c2)CC1)C(c1ccccc1)c1ccccc1 (configuration not stated) | – | -4.87% | – | – | – | -12.1% and -1.2% | – | inactive | – | – | inactive | – | – | -65.8% and -1.92% | -14.3% | 9.35 µM (active) | – | –
17 | COCCCOc1ccnc(CS(=O)c2nc3ccccc3[nH]2)c1C (configuration not stated) | 1070 nM (active) | – | 1.81% | – | inactive; activator | -10% | inactive | inactive | inactive; activator | – | inactive | inactive | inactive | -2% | -12.1% and 2.17% | – | – | –
18 | O=C(O)c1cccnc1Nc1cccc(C(F)(F)F)c1 | inactive | -6.42% and -10.2% | -4.95% | – | inactive | – | – | inactive | inactive | – | inactive | – | – | 1.64% | -31.9% | – | – | –
19 | Cc1cccc(-c2[nH]ncc2-c2ccc3ncccc3n2)n1 | – | -2.02% | -26.8% | – | inactive | -11.3% | – | – | inactive | – | inactive | inactive | – | – | -18.1% | – | – | –
20 | O=C(NCCO[N+](=O)[O-])c1cccnc1 | inactive | -0.661% and -5.95% | – | inactive | inactive | – | inactive | inactive | inactive | inactive | inactive | inactive | – | 4.19% | – | – | – | –
21 | O=c1oc2cc(O)ccc2s1 | – | 4.4% | -4.04% | – | inactive | -11.2% and -4.56% | – | – | inactive | – | inactive | – | – | – | -4.48% | – | – | –
22 | CCN(CC)CCOc1ccc(Cc2ccccc2)cc1 | – | -29.7% | – | – | inactive | -7.39% and -3.92% | – | – | inactive | – | inactive | inactive | – | -17.2% | -6.6% | 8.33 µM (active) | – | –
23 | Clc1ccc2c(N3CCN(CCCN4CCN(c5ccnc6cc(Cl)ccc56)CC4)CC3)ccnc2c1 | – | -5.75% | – | inactive | inactive | 3.7% | – | – | inactive [at 17.4 µM] | inactive [at 17.4 µM] | inactive | inactive | – | – | -5.21% | – | – | –
24 | CC(S)C(=O)NCC(=O)O (configuration not stated) | inactive | – | -0.0067% and -3.71% | – | inactive | 5.7% | – | – | inactive | – | inactive | inactive | inactive | -2.01% | 0.885% and -1.07% | – | – | –
25 | Oc1ccc(OCc2ccccc2)cc1 | – | -0.407% and -9.61% | -5.94% and -19.5% | – | – | 45.1% | inactive | inactive | – | – | inactive | inactive | – | -14% and -4.74% | – | – | – | –
26 | CN1CCC(=C2c3ccccc3CCc3sccc32)CC1 | 1510 nM (active) | -8.84% and -2.17% | – | – | inactive | -12.2% and -19.3% | – | inactive | inactive | – | inactive | inactive | – | – | 2.3% | 26.4 µM (active) and 10.6 µM (active) | – | –
27 | CNC[C@H](O)c1ccc(O)c(O)c1 | inactive | -3.3% and -3.53% | -3.32% | inactive | – | – | – | inactive | – | inactive [at 17.4 µM] | inactive | inactive | – | -1.14% and -13.4% | – | – | – | –
28 | Cc1nccn1CC1CCc2c(c3ccccc3n2C)C1=O (configuration not stated) | – | -48.9% and -2.23% and -14.6% | -1.64% and -12.7% and -0.203% | – | inactive | -3.61% and -19.2% | inactive | – | inactive | – | inactive | inactive | – | -3.6% and 4.03% | -4.36% and -4.32% and -0.458% | – | – | –
29 | c1cnc2cc3c(cc2n1)C1CNCC3C1 | – | -23.9% and -2.72% | -2.74% and -10.4% | – | inactive | 3.64% and -1.73% | inactive | inactive | inactive | – | inactive | – | – | 2.53% | 4.61% | – | – | –
